The text below walks through data of paper PMC7862700, “An all-to-all approach to the identification of sequence-specific readers for epigenetic DNA modifications on cytosine”.

Holding throughout (assay): DAPPL (digital affinity profiling via proximity ligation, sequencing); 10 mM Tris-HCl pH 7.5, 50 mM NaCl, 1 mM DTT, 4% glycerol, room temperature, 30 min; GST-TFs on glutathione beads, 16-mer random dsDNA library, 0.1% formaldehyde crosslink after washing; high values mean tight binding
In one assay the target is T1, FLI1 (Homo sapiens, UniProt Q01543 1-452).
T1 sequence: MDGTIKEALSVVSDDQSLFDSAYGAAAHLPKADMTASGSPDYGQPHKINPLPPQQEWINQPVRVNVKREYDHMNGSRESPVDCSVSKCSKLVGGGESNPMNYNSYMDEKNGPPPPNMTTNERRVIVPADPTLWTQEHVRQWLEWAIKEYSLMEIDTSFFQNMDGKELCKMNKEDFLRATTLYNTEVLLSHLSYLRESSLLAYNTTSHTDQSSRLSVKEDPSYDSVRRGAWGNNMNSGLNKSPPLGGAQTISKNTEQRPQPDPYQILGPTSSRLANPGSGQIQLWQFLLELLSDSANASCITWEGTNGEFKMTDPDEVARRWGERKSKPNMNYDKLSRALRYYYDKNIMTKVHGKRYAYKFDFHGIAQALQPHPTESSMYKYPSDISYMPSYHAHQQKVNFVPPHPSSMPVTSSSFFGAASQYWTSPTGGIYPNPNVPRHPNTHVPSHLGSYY
As to conditions: protein: recombinant; tags: N-terminal GST; dsDNA, one strand shown. The method, boiled down:
(§1)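 Yeast served to express human transcription factors as GST fusions, which were then captured on glutathione beads and labelled with DNA barcodes. Pooled with a tag-only sample, they were incubated with 200 nmole of a 16-mer random double-stranded DNA library for 30 min at room temperature in Tris/NaCl/DTT/glycerol buffer, washed, crosslinked with 0.1% formaldehyde, ligated by proximity, amplified by PCR and sequenced. Dividing each hexamer's read frequency for a factor by its frequency for the tag-only sample gives the binding signal.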

A further assay concerns the target T2, ELK1 (Homo sapiens, UniProt P19419 1-428).
T2 sequence: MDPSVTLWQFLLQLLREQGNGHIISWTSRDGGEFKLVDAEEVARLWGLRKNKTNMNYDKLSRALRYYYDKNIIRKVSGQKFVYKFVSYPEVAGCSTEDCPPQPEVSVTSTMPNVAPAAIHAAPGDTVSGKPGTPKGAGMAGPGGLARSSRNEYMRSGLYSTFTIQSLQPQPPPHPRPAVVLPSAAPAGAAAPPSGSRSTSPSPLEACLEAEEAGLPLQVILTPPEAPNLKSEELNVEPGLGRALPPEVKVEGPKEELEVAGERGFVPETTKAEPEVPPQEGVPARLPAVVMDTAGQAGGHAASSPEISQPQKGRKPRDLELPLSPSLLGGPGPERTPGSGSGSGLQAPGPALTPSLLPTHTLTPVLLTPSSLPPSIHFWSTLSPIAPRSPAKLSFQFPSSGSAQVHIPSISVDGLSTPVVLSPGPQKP
To be noted: protein: recombinant; tags: N-terminal GST; dsDNA, one strand shown. The method, boiled down:
as §1

For the next assay, the target named is T3, GABPA (Homo sapiens, UniProt Q06546 1-454).
T3 sequence: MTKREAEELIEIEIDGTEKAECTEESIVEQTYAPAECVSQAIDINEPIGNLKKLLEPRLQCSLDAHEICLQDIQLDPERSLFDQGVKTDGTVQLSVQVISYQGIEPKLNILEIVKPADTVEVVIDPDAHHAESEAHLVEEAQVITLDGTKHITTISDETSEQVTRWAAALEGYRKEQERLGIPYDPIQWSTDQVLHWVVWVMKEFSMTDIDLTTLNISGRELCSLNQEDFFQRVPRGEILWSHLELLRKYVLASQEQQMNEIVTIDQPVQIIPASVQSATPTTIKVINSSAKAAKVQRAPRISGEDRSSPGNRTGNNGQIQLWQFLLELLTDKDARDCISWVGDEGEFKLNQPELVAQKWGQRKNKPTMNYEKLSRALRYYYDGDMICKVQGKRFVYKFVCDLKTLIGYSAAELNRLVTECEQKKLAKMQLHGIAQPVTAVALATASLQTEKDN
To be noted: protein: recombinant; tags: N-terminal GST; dsDNA, one strand shown. The method, boiled down: as §1

Another assay addresses T4, ERG (Homo sapiens, UniProt P11308 1-479).
T4 sequence: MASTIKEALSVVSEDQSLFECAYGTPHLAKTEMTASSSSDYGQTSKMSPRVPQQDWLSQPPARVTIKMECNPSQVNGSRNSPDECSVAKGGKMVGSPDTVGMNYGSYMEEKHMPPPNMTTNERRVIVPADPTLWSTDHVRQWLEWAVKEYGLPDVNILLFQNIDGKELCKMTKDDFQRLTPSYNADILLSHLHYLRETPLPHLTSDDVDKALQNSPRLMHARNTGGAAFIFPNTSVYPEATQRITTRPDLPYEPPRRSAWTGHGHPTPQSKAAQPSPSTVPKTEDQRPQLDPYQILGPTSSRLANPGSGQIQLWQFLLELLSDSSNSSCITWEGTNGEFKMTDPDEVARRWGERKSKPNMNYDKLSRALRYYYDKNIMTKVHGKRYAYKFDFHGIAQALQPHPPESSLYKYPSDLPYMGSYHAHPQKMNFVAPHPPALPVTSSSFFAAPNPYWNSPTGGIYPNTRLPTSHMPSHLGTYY
To be noted: protein: recombinant; tags: N-terminal GST; dsDNA, one strand shown. The essentials: as §1

For another assay, the target named is ELF1 (Homo sapiens, UniProt P32519 1-619). To be noted: protein: recombinant; tags: N-terminal GST; dsDNA, one strand shown. The method, boiled down:
as §1

The next assay deals with T5, EHF (Homo sapiens, UniProt Q9NZC4 1-300).
T5 sequence: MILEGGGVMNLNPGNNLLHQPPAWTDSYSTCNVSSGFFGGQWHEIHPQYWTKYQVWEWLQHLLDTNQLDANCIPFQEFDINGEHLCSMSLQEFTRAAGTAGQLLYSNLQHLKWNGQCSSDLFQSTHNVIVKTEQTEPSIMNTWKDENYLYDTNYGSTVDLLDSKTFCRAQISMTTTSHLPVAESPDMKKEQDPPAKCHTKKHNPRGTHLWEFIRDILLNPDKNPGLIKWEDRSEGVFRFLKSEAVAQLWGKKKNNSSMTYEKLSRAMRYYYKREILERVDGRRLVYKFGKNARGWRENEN
To be noted: protein: recombinant; tags: N-terminal GST; dsDNA, one strand shown. The method, boiled down:
as §1

Another assay concerns the target SPI1 (Homo sapiens, UniProt P17947 1-270). To be noted: protein: recombinant; tags: N-terminal GST; dsDNA, one strand shown. The method, boiled down: as §1
For the next assay, the target named is SPIB (Homo sapiens, UniProt Q01892 1-262). To be noted: protein: recombinant; tags: N-terminal GST; dsDNA, one strand shown. The method, boiled down:
as §1

The target of the next assay is T6, ELK3 (Homo sapiens, UniProt P41970 1-407).
T6 sequence: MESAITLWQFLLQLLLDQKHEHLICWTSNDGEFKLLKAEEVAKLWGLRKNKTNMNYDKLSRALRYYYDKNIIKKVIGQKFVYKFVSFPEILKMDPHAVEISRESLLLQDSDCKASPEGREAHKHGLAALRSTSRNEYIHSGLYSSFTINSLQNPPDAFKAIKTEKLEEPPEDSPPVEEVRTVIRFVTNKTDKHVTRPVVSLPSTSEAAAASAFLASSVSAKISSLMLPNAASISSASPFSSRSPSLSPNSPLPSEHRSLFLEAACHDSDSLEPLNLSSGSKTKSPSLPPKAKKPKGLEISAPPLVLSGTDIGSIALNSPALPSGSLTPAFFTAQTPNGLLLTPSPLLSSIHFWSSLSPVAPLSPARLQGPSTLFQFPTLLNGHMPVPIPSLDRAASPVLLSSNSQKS
As to conditions: protein: recombinant; tags: N-terminal GST; dsDNA, one strand shown. The essentials:
as §1

The target in another assay is T7, FEV (Homo sapiens, UniProt Q99581 1-238).
T7 sequence: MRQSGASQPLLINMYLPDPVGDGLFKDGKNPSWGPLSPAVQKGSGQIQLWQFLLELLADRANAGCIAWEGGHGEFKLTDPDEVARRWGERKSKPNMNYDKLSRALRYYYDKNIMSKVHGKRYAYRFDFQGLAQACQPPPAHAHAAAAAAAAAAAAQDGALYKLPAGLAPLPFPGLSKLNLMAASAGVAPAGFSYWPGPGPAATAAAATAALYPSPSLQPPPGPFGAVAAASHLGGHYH
As to conditions: protein: recombinant; tags: N-terminal GST; dsDNA, one strand shown. The method, boiled down: as §1

The next assay deals with ETV5 (Homo sapiens, UniProt P41161 1-510). To be noted: protein: recombinant; tags: N-terminal GST; dsDNA, one strand shown. The method, boiled down:
as §1

A further assay deals with HSF1 (Homo sapiens, UniProt Q00613 1-529). To be noted: protein: recombinant; tags: N-terminal GST; chain copies: 3; dsDNA, one strand shown. The method, boiled down:
as §1

A further assay deals with T8, SPIC (Homo sapiens, UniProt Q8N5J4 1-248).
T8 sequence: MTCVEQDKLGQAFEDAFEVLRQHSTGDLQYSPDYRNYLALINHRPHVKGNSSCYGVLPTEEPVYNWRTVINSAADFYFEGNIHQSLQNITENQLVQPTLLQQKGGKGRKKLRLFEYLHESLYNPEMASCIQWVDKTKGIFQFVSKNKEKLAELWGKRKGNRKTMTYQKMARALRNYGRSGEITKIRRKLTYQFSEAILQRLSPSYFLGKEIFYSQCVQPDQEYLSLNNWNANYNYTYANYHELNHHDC
As to conditions: protein: recombinant; tags: N-terminal GST; dsDNA, one strand shown. The essentials: as §1

In the next assay the target is ELF4 (Homo sapiens, UniProt Q99607 1-663). To be noted: protein: recombinant; tags: N-terminal GST; dsDNA, one strand shown. The essentials: as §1
The next assay addresses T9, ELK4 (Homo sapiens, UniProt P28324-2 1-405).
T9 sequence: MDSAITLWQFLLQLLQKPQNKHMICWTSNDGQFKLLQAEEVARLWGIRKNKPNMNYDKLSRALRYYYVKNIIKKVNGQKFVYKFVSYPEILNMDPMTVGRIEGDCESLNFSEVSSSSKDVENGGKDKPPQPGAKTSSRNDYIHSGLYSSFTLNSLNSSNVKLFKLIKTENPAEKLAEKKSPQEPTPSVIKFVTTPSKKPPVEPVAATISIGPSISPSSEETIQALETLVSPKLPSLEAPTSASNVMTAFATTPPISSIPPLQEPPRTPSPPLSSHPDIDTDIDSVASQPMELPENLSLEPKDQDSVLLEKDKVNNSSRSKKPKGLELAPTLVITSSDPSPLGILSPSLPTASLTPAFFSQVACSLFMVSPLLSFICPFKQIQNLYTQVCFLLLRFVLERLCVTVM
As to conditions: protein: recombinant; tags: N-terminal GST; dsDNA, one strand shown. The method, boiled down:
as §1

In the next assay the target is T10, ETV2 (Homo sapiens, UniProt O00321 1-342).
T10 sequence: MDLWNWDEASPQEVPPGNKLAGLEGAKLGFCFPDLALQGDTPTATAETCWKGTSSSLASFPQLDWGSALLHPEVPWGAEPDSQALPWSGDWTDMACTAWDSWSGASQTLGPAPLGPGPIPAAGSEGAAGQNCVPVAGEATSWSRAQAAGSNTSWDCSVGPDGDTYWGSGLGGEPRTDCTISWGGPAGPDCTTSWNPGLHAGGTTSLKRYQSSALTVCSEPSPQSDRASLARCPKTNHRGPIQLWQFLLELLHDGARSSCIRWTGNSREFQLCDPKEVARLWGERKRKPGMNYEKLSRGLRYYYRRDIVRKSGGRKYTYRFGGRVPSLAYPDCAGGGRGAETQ
To be noted: protein: recombinant; tags: N-terminal GST; dsDNA, one strand shown. The method, boiled down:
as §1

The next assay concerns the target T11, ELF3 (Homo sapiens, UniProt P78545 1-371).
T11 sequence: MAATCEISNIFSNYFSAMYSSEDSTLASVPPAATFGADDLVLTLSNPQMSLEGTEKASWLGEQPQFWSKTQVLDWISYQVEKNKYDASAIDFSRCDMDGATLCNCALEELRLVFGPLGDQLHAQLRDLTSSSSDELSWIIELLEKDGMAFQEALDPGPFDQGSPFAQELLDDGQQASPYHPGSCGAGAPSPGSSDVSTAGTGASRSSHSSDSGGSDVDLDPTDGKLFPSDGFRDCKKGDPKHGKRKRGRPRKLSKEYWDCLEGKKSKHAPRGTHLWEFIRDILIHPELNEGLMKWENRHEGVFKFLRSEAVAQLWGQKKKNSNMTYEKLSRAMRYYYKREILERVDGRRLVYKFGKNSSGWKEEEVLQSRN
As to conditions: protein: recombinant; tags: N-terminal GST; dsDNA, one strand shown. The method, boiled down: as §1

For another assay, the target named is CRX (Homo sapiens, UniProt O43186 1-299). To be noted: protein: recombinant; tags: N-terminal GST; dsDNA, one strand shown. The method, boiled down:
as §1

A further assay has as its target ETV1 (Homo sapiens, UniProt P50549 1-477). As to conditions: protein: recombinant; tags: N-terminal GST; dsDNA, one strand shown. The essentials:
as §1

HSF1, sequence (Q00613 whole entry): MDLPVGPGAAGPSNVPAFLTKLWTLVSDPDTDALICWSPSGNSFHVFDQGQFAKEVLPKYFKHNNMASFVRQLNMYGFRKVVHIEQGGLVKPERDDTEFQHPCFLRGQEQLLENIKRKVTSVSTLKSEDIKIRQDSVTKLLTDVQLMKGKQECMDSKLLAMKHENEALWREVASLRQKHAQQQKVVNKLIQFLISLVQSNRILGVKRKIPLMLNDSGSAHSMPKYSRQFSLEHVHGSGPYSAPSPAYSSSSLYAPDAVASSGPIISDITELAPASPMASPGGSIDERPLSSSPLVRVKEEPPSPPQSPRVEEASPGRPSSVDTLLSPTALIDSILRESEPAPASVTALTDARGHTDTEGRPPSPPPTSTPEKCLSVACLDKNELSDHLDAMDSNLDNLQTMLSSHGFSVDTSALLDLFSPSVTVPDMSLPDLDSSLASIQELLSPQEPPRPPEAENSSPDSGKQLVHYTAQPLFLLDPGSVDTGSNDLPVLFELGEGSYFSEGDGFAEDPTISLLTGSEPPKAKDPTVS
ELF1, sequence (P32519 whole entry): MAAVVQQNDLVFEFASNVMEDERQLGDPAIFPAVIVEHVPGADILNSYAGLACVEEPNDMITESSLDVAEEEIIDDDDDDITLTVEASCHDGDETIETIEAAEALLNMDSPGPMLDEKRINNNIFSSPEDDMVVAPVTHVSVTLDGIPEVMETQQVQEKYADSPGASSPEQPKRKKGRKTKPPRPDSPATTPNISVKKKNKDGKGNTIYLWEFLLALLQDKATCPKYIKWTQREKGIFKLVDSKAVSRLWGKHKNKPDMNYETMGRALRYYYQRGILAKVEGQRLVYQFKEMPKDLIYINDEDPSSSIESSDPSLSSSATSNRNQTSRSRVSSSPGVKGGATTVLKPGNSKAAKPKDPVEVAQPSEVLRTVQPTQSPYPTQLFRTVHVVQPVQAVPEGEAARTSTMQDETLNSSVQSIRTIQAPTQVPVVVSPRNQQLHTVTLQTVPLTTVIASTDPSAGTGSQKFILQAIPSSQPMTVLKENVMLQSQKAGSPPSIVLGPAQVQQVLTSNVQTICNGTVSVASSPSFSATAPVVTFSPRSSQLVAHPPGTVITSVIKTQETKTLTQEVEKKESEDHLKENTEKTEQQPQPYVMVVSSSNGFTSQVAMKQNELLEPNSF
ELF4, sequence (Q99607 whole entry): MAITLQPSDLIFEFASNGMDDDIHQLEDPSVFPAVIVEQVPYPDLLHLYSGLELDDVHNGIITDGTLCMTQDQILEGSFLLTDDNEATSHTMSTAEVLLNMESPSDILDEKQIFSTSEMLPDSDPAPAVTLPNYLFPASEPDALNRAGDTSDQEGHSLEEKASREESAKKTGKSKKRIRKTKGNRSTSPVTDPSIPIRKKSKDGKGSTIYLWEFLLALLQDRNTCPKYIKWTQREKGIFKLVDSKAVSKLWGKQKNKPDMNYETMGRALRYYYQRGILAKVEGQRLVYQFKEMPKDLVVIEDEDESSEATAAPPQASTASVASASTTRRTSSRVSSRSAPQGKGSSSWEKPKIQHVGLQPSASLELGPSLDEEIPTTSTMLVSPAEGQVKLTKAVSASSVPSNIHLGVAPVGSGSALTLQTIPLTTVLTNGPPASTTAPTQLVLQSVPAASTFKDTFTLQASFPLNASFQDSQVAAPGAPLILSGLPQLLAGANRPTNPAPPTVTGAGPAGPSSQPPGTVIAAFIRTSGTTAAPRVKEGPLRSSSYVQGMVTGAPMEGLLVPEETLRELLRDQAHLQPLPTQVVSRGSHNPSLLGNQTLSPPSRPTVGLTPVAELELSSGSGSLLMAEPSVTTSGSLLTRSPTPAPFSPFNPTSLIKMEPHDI
CRX, sequence (O43186 whole entry): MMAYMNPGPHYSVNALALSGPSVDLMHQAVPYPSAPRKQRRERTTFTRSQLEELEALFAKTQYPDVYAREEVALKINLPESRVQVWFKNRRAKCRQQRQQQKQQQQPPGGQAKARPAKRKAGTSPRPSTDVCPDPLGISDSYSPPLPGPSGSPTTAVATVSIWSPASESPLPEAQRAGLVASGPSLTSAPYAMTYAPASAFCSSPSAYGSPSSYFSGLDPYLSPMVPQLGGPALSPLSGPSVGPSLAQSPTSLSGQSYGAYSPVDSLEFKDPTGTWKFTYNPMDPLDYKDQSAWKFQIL
ETV1, sequence (P50549 whole entry): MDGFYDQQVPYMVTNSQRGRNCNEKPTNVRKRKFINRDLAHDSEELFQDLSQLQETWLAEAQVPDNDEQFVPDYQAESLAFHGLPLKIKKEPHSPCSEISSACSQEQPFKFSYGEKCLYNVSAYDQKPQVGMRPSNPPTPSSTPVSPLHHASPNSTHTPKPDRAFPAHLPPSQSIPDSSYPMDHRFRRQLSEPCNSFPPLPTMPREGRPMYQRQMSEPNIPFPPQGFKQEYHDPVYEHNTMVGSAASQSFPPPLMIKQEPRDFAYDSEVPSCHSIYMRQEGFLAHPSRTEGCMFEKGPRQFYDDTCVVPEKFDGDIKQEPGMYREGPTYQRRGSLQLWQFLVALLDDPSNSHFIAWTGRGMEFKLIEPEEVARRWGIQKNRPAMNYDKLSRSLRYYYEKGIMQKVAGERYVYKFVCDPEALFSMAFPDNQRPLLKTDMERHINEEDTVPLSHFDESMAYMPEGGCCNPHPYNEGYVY
SPIB, sequence (Q01892 whole entry): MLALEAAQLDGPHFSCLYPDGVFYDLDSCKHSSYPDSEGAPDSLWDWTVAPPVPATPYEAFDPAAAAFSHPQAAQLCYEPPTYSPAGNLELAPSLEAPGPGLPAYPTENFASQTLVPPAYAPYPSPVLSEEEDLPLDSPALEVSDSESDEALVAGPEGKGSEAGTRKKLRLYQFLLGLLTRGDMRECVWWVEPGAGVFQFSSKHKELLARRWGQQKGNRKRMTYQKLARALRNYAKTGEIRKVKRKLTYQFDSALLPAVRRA
ETV5, sequence (P41161 whole entry): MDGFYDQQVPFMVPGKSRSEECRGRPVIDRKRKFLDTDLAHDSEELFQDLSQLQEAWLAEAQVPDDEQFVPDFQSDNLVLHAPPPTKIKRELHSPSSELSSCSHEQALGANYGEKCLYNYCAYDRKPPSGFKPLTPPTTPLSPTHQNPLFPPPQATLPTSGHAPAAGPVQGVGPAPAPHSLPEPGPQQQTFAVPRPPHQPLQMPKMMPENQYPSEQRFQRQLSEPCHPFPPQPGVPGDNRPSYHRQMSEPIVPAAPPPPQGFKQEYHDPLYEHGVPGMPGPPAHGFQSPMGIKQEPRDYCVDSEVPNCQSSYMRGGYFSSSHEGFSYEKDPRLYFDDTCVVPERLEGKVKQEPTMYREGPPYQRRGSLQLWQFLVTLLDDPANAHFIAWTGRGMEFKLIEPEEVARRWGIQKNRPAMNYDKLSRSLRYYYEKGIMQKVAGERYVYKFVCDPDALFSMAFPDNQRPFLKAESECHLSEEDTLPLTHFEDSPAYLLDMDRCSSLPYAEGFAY

For AAGAAT, the binding signal in the assay with FLI1 is 1.13 fold enrichment (6-mer frequency, TF over GST control); with ELK1, 1.17 fold enrichment (6-mer frequency, TF over GST control); with GABPA it was 1.13 fold enrichment (6-mer frequency, TF over GST control); in the assay with ERG, 1.15 fold enrichment (6-mer frequency, TF over GST control); in the assay with ELF1, 1.11 fold enrichment (6-mer frequency, TF over GST control); with EHF it was 1.14 fold enrichment (6-mer frequency, TF over GST control). The binding signal in the assay with SPI1 was 1.18 fold enrichment (6-mer frequency, TF over GST control); in the assay with SPIB, 1.14 fold enrichment (6-mer frequency, TF over GST control); with ELK3, 1.1 fold enrichment (6-mer frequency, TF over GST control); with FEV, 1.09 fold enrichment (6-mer frequency, TF over GST control); with ETV5, 1.11 fold enrichment (6-mer frequency, TF over GST control); in the assay with HSF1 it was 1.83 fold enrichment (6-mer frequency, TF over GST control). For the same sequence, the binding signal with SPIC was 1.08 fold enrichment (6-mer frequency, TF over GST control); in the assay with ELF4 it was 1.24 fold enrichment (6-mer frequency, TF over GST control); in the assay with ELK4, 1.09 fold enrichment (6-mer frequency, TF over GST control); with ETV2, 1.12 fold enrichment (6-mer frequency, TF over GST control); with ELF3, 1.17 fold enrichment (6-mer frequency, TF over GST control); in the assay with CRX it was 1.43 fold enrichment (6-mer frequency, TF over GST control). Also, the binding signal with ETV1 was 1.15 fold enrichment (6-mer frequency, TF over GST control).
